Measurements: PubChem BioAssay (NCATS)
Results filed as inconclusive are left out. Calls of active or inactive are those of the source. Unless noted, calls follow the shape of the dose curve; as a rule, active = well fitted curve in the direction sought with a large enough effect; inconclusive = small, poorly fitted or top-dose-only effect, or another doubt; inactive = no such curve, though single readings can be large; an effect the other way counts as inactive or inconclusive.

Legend:
[1] = molecular target: Cytochrome P450 1A2 (Homo sapiens) (UniProt P05177); assay: p450-cyp1a2 (AID 410; calls by dose curve; also: potency is read from the fitted curve at half-maximal effect)
Chain of Cytochrome P450 1A2 (Homo sapiens) (P05177 whole entry, looked up): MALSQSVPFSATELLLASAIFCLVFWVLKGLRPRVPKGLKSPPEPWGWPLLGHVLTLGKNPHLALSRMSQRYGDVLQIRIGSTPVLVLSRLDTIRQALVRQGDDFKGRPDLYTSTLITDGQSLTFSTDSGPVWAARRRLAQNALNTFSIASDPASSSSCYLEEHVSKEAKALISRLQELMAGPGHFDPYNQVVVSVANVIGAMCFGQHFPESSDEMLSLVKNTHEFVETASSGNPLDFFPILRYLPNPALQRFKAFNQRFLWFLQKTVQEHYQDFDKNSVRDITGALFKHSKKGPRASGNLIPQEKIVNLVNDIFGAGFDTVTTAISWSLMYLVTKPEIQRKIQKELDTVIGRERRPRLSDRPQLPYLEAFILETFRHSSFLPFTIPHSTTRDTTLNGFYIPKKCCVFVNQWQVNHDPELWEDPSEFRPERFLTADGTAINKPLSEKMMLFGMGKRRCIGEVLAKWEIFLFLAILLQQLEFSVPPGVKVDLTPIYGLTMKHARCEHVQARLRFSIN
Procedure, shortened: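 O-Demethylation of luciferin 6' methyl ether by human CYP1A2 is monitored as luciferase luminescence. Substrate sits at Km (100uM); enzyme is 20nM. Values are scaled to 57 uM furafylline as maximal inhibition.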

[2] = molecular target: Mitogen-activated protein kinase 10 (Mus musculus) (UniProt Q61831); assay: JNK3 AlphaScreen Assay (AID 530; active = well fitted curve in either direction with a large enough effect, not every such curve was filed as active;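 also: kinase came from lysate of stimulated human HepG2 cells; signal reports phosphorylation of biotinylated GST-cJun 1-79 at Ser73 with 10 µM ATP; series mostly up to about 57 µM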)
Procedure, shortened: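 Activity was read by AlphaScreen after JNK3-containing HepG2 lysate (cytokine pre-activated) phosphorylated biotinylated GST-cJun with 10 uM ATP at room temperature. Phospho-Ser73 cJun antibody with Protein-A acceptor beads provided detection.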

[3] = molecular target: 3',5'-cyclic-AMP phosphodiesterase 4B (Homo sapiens) (UniProt Q07343); assay: qHTS Assay for Inhibitors of PDE-IV (AID 607; active = well fitted activation curve with a large enough effect in the main read-out, with a control signal flat, not every such curve was filed as active)
Chain of 3',5'-cyclic-AMP phosphodiesterase 4B (Homo sapiens) (Q07343 whole entry, looked up): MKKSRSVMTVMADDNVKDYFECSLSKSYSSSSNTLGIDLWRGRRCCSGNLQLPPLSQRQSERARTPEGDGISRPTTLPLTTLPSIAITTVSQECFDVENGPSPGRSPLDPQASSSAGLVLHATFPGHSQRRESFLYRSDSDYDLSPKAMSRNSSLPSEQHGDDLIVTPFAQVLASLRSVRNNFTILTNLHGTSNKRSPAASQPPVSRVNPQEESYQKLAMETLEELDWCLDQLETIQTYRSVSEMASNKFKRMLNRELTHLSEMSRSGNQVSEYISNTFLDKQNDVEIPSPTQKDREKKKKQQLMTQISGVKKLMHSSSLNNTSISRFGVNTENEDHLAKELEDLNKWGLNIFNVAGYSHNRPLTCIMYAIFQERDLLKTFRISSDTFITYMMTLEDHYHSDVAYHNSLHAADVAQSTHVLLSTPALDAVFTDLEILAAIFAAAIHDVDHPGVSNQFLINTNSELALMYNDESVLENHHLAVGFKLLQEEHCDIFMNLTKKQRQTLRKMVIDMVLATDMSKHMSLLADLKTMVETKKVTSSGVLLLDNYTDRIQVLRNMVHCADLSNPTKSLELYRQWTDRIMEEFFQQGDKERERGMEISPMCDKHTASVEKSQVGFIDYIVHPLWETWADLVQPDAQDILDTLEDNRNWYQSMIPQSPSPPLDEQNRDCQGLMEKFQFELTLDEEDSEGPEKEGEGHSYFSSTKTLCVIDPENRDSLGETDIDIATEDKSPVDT
Procedure, shortened: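 The readout is membrane depolarisation from a cAMP-sensing CNG channel, detected with a potential dye at ex 535/em 590. Cells were HEK293-derived (endogenous PDE-IV) at 1000 cells/well, titrated up to 22.9 uM final.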

[4] = molecular target: Cytochrome P450 3A4 (Homo sapiens) (UniProt P08684); assay: qHTS Assay for Activators of Cytochrome P450 3A4 (AID 885); also: nearly all actives have a fitted effect of over 65% in size
Chain of Cytochrome P450 3A4 (Homo sapiens) (P08684 whole entry, looked up): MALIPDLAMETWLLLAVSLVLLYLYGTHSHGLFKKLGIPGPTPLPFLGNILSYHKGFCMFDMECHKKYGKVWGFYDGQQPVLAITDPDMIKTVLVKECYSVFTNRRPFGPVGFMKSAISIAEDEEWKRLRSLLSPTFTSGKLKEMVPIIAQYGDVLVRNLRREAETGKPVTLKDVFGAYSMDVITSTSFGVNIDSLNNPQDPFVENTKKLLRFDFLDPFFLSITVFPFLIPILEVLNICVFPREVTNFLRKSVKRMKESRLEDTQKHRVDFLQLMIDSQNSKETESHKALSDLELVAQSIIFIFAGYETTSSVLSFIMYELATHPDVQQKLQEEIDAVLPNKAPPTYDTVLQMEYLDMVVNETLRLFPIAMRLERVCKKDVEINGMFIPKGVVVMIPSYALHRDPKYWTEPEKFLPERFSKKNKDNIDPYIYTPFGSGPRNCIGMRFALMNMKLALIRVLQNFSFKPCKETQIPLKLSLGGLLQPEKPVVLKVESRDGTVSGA
Procedure, shortened: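 Activators are scored by enhanced luminescence from CYP3A4 conversion of luciferin-PPXE (25uM, equal to KM) to luciferin, after 60 min at RT with an NADPH-regenerating system.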

[5] = molecular target: Ubiquitin carboxyl-terminal hydrolase 1 (Homo sapiens) (UniProt O94782); assay: Inhibitors of USP1/UAF1: Pilot qHTS (AID 504865);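 also: rhodamine fluorescence freed from ubiquitin-rhodamine substrate followed over time; top concentration of the series differs between compounds; nearly all actives have a fitted effect of over 35% in size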
Chain of Ubiquitin carboxyl-terminal hydrolase 1 (Homo sapiens) (O94782 whole entry, looked up): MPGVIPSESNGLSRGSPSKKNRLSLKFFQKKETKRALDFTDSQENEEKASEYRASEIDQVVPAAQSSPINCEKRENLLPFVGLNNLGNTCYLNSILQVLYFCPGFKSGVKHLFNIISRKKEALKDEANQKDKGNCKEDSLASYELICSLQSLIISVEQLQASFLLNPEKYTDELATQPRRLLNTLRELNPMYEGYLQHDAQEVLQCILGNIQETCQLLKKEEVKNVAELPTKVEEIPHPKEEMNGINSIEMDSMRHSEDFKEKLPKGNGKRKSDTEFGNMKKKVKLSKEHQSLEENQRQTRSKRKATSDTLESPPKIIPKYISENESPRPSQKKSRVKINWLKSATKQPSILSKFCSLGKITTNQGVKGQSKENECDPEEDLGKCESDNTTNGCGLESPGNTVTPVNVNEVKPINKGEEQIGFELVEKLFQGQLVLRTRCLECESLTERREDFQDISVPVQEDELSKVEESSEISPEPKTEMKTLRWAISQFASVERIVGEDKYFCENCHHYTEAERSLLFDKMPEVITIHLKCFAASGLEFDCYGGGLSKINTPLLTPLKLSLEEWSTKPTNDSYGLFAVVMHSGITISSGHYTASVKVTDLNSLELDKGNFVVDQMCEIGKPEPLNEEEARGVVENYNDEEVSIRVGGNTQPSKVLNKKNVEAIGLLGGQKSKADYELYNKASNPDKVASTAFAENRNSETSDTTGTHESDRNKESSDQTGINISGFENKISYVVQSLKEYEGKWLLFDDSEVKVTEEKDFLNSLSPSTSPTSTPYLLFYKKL
Procedure, shortened: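 USP1/UAF1 complex (1nM) preincubated with compound 15 min at room temperature, then Ub-Rho substrate (150nM final) added. Fluorescence read kinetically at 480/540 nm, 6 reads every 60 seconds. Buffer: 50mM HEPES pH 7.8, 0.5mM EDTA, 0.1 mg/ml BSA, 1mM TCEP, 0.01% Tween-20.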

[6] = molecular target: DNA dC->dU-editing enzyme APOBEC-3G (Homo sapiens) (UniProt Q9HC16); assay: qHTS for inhibitors of Vif-A3G interactions: Validation (AID 588379)
Chain of DNA dC->dU-editing enzyme APOBEC-3G (Homo sapiens) (Q9HC16 whole entry, looked up): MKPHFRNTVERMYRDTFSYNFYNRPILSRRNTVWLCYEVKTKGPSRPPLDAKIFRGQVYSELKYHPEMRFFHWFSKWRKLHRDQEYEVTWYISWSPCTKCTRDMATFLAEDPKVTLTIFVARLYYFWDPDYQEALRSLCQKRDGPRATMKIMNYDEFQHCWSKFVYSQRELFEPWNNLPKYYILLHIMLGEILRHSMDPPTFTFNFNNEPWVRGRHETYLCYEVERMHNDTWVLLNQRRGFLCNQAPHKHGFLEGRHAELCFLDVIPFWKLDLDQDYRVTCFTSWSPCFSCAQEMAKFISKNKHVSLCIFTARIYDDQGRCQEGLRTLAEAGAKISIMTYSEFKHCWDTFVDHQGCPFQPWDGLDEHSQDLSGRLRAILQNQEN
Procedure, shortened: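 Yellow fluorescence (Ex 488, Em 500-530) of Vif-coexpressing HeLa A3G-eYFP cells, scanned by Acumen cytometer, reports blocked A3G degradation. Cells plated at 700/well overnight at 37 deg C before compound addition, then a further overnight compound incubation at 37 deg C.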

[7] = test system: Zika virus NS2B-NS3 protease; assay: Primary screen GU AMC qHTS for Zika virus inhibitors (AID 1347154); also: nearly all actives have a fitted effect of over 70% in size; also: potency is read from the fitted curve at half-maximal effect
Procedure, shortened: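 Unlinked Zika NS2B hydrophilic domain–NS3 protease complex at 25 nM in 10 mM Tris-HCl pH 8.0, 0.01% Tween 20, with an AMC peptide substrate. Fluorescence change (340/450 nm) over 15 min at room temperature, normalized to controls, fitted to 4-parameter Hill.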

[8] = molecular target: Glucocorticoid receptor (Homo sapiens) (UniProt P04150); assay: GR-GFP Redistribution (AID 450;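 active = compounds whose dose series gives a full or clear partial fitted curve of increased nuclear translocation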; also: potency is read from the fitted curve at half-maximal effect); conditions: U2OS GR-GFP nuclear translocation, laser cytometry, 2 h
Chain of Glucocorticoid receptor (Homo sapiens) (P04150 whole entry, looked up, the tested form may be a part): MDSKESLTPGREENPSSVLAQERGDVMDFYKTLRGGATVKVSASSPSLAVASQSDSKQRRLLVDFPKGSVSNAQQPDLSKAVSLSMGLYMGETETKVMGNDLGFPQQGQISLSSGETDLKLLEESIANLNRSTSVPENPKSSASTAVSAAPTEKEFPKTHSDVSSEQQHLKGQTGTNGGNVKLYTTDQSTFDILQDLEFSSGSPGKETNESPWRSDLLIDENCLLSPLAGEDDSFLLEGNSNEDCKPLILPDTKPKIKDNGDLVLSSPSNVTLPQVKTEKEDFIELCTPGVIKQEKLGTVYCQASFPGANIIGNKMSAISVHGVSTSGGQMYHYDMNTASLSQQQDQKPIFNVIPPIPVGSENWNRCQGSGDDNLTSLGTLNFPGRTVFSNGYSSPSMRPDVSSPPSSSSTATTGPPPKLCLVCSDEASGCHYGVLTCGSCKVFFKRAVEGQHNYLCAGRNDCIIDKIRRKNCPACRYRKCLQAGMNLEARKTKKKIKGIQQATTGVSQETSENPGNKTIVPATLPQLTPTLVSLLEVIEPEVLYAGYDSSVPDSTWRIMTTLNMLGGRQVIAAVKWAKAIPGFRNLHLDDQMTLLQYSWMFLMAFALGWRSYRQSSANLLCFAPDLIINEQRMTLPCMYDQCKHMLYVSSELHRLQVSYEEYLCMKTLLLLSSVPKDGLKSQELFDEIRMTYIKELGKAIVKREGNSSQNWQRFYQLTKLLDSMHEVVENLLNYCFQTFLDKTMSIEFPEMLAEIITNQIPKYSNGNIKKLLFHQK

[9] = molecular target: Glucocorticoid receptor (Homo sapiens) (UniProt P04150); assay: GR-EFC Redistribution (AID 451; calls by dose curve; also: potency is read from the fitted curve at half-maximal effect); conditions: CHO-K1 GR-EFC translocation, beta-gal luminescence, 2 h
Procedure, shortened: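 CHO-K1 cells expressing nuclear EA and GR-ED fragments of b-gal; compounds titrated up to 46 uM final, 2 h at 37 C. GR nuclear translocation read as complemented b-gal luminescence after 1 h RT detection.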

[10] = molecular target: Cytochrome P450 2C9 (Homo sapiens) (UniProt P11712); assay: qHTS Assay for Inhibitors and Substrates of Cytochrome P450 2C9 (AID 883); also: potency is read from the fitted curve at half-maximal effect; nearly all actives have a fitted effect of over 60% in size
Procedure, shortened: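 Signal: luciferase luminescence reporting luciferin produced by CYP2C9. Conditions: 10nM enzyme, Luciferin-H 100uM at KM, 25mM KPO4, 37C, 60 min NADPH-driven reaction. Reference: 57uM sulphaphenazole as 100% inhibition.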

[11] = molecular target: Cytochrome P450 2C19 (Homo sapiens) (UniProt P33261); assay: qHTS Assay for Inhibitors and Substrates of Cytochrome P450 2C19 (AID 899); also: potency is read from the fitted curve at half-maximal effect; nearly all actives have a fitted effect of over 60% in size
Procedure, shortened: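 Signal comes from luciferase acting on luciferin released by CYP2C19-mediated hydroxylation of Luciferin-H EGE, 10uM (KM). Assay mix: 5nM enzyme, 50mM KPO4; 60 min at 37C with NADPH regeneration. Data normalized against 57uM ketoconazole.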

[12] = Confirmatory screen GU Rhodamine qHTS for Zika virus inhibitors qHTS (AID 1347157); also: potency is read from the fitted curve at half-maximal effect; nearly all actives have a fitted effect of over 70% in size
Procedure, shortened: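 Buffer 10 mM Tris-HCl pH 8.0, 0.01% Tween 20. Unlinked protease 25 nM; compound preincubation 15 min, RT, protected from light. Substrate Rhod110, 1.5 microM; ~15% conversion in 15 min.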

[13] = ZIKV-mCherry secondary qHTS for Zika virus inhibitors (AID 1347158); also: top concentration of the series differs between compounds
Procedure, shortened: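 Compounds were tested in Vero monkey kidney cells infected with recombinant mCherry-expressing Zika virus at MOI 1 for 48-72 h at 37 °C. Fixed cells were nuclear-stained and imaged, and infection rate was taken as the fraction of mCherry-positive cells.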

[14] = molecular target: Guanine nucleotide-binding protein G(i) subunit alpha-1 (Homo sapiens) (UniProt P63096); assay: qHTS Assay for Inhibitors of RGS12 GoLoco Motif Activity (Green Fluorophore) (AID 879);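 also: negative values mean loss of peptide binding seen as reduced polarization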
Procedure, shortened: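 A drop in FITC polarization marked displacement of the FITC-tagged RGS12 GoLoco peptide (10 nM) from Gαi1 (50 nM). Compounds were incubated 10 min at room temperature in Tris pH 7.5 buffer containing 150 mM NaCl, 0.1 mM GDP and 0.05% NP40; unlabeled peptide titration served as control.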

[15] = qHTS Assay for Identification of Small Molecule Agonists for Thrombopoietin (TPO) Signaling Pathway (AID 917)
Procedure, shortened: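 First, Ba/F3 cells with human TPO receptor were held overnight without IL-3. Next, compounds and TPO (26 pM final) were added. After 24 hrs at 37 C, luciferase detection reagent was added and luminescence measured following 10 min at room temperature.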

[16] = molecular target: Muscarinic acetylcholine receptor M1 (Rattus norvegicus) (UniProt P08482); assay: qHTS Assay for Antagonists of Acetylcholine Muscarinic M1 Receptor: Kinetic Measurement of Intracellular Calcium Response (AID 943);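 also: Fluo-4 calcium signal as peak divided by basal fluorescence over 4 min; series mostly up to about 35 µM; nearly all actives have a fitted effect of over 75% in size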
Chain of Muscarinic acetylcholine receptor M1 (Rattus norvegicus) (P08482 whole entry, looked up): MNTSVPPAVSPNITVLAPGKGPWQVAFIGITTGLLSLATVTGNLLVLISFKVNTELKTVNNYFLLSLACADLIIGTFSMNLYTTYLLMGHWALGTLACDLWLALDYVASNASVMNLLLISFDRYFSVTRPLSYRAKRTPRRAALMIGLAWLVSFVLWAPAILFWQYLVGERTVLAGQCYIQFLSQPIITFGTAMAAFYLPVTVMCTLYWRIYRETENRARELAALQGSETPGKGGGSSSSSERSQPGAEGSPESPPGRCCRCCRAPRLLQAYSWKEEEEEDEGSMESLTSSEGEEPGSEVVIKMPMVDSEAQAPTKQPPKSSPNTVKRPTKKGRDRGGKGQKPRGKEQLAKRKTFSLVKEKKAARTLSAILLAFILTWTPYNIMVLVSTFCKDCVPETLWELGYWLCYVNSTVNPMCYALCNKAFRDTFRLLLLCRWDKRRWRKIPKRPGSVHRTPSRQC
Procedure, shortened: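 Antagonism is measured as inhibition of the carbachol-evoked calcium rise in CHO cells transfected with rat M1. Cells are dye-loaded, exposed to compound for 10 min, then stimulated with 100 nM carbachol (EC80).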

[17] = molecular target: Muscarinic acetylcholine receptor M1 (Rattus norvegicus) (UniProt P08482); assay: qHTS Assay for Antagonists of Acetylcholine Muscarinic M1 Receptor: Measurement of IP-One Response (AID 944); also: nearly all actives have a fitted effect of over 75% in size
Procedure, shortened: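 Antagonist mode with rat M1 receptor transfected into CHO cells. Compound is added first for 10 min, carbachol at its EC80 follows for 30 min, and lysis reagents then allow TR-FRET detection of accumulated IP1.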

[18] = molecular target: Pyruvate kinase (Leishmania mexicana) (UniProt Q27686); assay: qHTS Validation Assay for Inhibitors of Leishmania Mexicana Pyruvate Kinase (AID 945)
Procedure, shortened: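 Read-out: luminescence from PKLight stop/detection reagent, data normalized to DMSO. Reaction: 0.2 nM E451W LmPYK, 0.5 mM PEP, 0.1 mM ADP, pH 7.2, 1 h room temperature.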

[19] = molecular target: Pyruvate kinase PKM (Homo sapiens) (UniProt P14618); assay: qHTS Assay for Activators of Human Muscle Pyruvate Kinase (AID 954; active = well fitted curve in the direction sought with a large enough effect, not every such curve was filed as active)
Chain of Pyruvate kinase PKM (Homo sapiens) (P14618 whole entry, looked up): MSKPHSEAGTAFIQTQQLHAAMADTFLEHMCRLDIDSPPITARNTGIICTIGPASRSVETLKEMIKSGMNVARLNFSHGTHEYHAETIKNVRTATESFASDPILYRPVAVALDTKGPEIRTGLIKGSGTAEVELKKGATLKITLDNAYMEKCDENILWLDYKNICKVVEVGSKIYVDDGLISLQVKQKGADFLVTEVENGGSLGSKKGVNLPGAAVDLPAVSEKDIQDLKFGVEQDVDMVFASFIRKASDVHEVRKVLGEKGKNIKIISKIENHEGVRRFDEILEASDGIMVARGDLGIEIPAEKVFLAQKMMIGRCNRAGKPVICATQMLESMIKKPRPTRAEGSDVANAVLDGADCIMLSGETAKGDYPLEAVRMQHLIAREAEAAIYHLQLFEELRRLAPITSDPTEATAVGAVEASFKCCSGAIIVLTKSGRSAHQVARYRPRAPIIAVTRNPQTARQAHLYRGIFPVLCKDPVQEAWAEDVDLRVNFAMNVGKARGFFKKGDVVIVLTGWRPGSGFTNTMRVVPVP
Procedure, shortened: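 PKM2, human, >95% pure, 0.1 nM; PEP 0.5 mM (Km), ADP 0.1 mM; 50 mM imidazole pH 7.2, 50 mM KCl, 0.01% Tween 20, 0.05% BSA; 1 h RT; luciferase luminescence readout.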

[20] = molecular target: Alpha-galactosidase A (Homo sapiens) (UniProt P06280); assay: Counterscreen for Glucocerebrosidase Inhibitors: qHTS Assay for Human alpha-Galactosidase at pH 4.5 (AID 992)
Procedure, shortened: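 Fluorogenic 4-MU alpha-D-galactoside (80 uM) hydrolysis, 2 nM enzyme, pH 4.5 citrate buffer + 0.005% Tween-20; 20 min RT; NaOH/glycine pH 10 stop; Ex365/Em440. Compounds titrated 0.7 nM–77 uM; Hill-equation AC50.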

[21] = molecular target: alpha-glucosidase (Oryza sativa, rice) (UniProt Q653V4); assay: Counterscreen for Glucocerebrosidase Inhibitors: qHTS Assay for Rice alpha-Glucosidase at pH 5.0 (AID 997)
Procedure, shortened: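 Endpoint fluorogenic assay at pH 5.0: compounds (0.7 nM to 77 uM) titrated against 4 nM rice enzyme and 400 uM 4-MU-alpha-glucoside for 20 min at room temperature; NaOH/glycine stop, read ex 365/em 440 nm, Hill-fitted AC50.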

[22] = molecular target: Cytochrome P450 3A4 (Homo sapiens) (UniProt P08684); assay: qHTS Assay for Inhibitors and Substrates of Cytochrome P450 3A4 (AID 884); also: potency is read from the fitted curve at half-maximal effect; nearly all actives have a fitted effect of over 50% in size
Procedure, shortened: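 Luminescent readout of luciferin produced by CYP3A4 (20 nM) dealkylation of Luciferin-PPXE, 25 uM (its KM). NADPH-driven reaction ran 60 min at RT after 10 min compound preincubation; data scaled to 57 uM ketoconazole as 100% inhibition.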

Measured: Potency

N#C[C@H](Cc1ccc(O)cc1)c1ccc(O)cc1
active: [1] 12.6 µM
inactive: [2] | [3] | [4] | [5] | [6] | [7]

CCCCCN=c1ccn(Cc2ccccc2)c2ccccc12
inactive: [8] > 46 µM | [9] > 46 µM | [4] | [6] | [7]
active: [1] 25.1 µM | [10] 0.316 µM | [11] 0.251 µM

c1cc2c3c(c1)c1c(n3CCNC2)CCCC1
inactive: [8] > 46 µM | [9] > 46 µM | [5] | [6] | [7]

O=C(Nc1cccc(C(=O)OCc2cc(=O)n3nc(C4CC4)sc3n2)c1)c1cccc(Cl)c1
active: [12] 56.2 µM
inactive: [13]

Clc1cccc(C=NC=Nc2cccc(Cl)c2)c1
inactive: [8] > 46 µM | [9] > 46 µM | [5] | [6] | [7]

C[C@@]12CC[C@@H]3c4ccc(O)cc4C[C@H](CCCCCCCCCS(=O)CCCC(F)(F)C(F)(F)F)[C@H]3[C@@H]1CC[C@@H]2O (stereo partly drawn)
inactive: [8] > 46 µM | [9] > 46 µM | [2] | [3] | [6] | [7]

O=C(/C=C\c1ccc(O)c(O)c1)O[C@@H](Cc1ccc(O)c(O)c1)C(=O)O
inactive: [8] > 46 µM | [9] > 46 µM | [6]
active: [7] 4.74 µM

CCCCCCCCCCCCCCCCCCc1ccc(C(=O)/C=C\C(=O)O)cc1
inactive: [8] > 46 µM | [9] > 46 µM | [2] | [6] | [7]

C[C@@H]1CNCCN1S(=O)(=O)c1cccc2cnccc12
inactive: [8] > 46 µM | [9] > 46 µM | [2] | [3] | [14] | [15] | [16] | [17] | [18] | [19] | [20] | [21] | [6] | [7]

CC(C)Oc1cccc(-n2c(CCc3c[nH]c4ccc(Br)cc34)nc3ccccc3c2=O)c1
active: [22] 3.98 µM
inactive: [8] > 46 µM | [9] > 46 µM | [2] | [4] | [6] | [7]
